From the supplement of paper PMC8728848
This excerpt belongs to a sample that is enriched for the strongest signals.

Legend:
Experiment in all cases: glycan array binding signal (z-score within array); higher = stronger binding
Settings in all cases: glycan notation: IUPAC condensed, linker removed
[1] = target: Fuc(a1-2)Gal(b1-3)GlcNAc(b1-3)Gal(b1-4)Glc
Procedure, shortened: (§1)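 The binding signal is a Z-score computed within each array and averaged over linkers. Arrays of the same protein sequence at different concentrations or buffers were also averaged together. Data originate from 3228 arrays in the Consortium for Functional Glycomics database, kept only where the protein sequence was available.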

[2] = target: Fuc(a1-2)Gal(b1-3)GlcNAc6S
Procedure, shortened: as §1

[3] = target: Fuc(a1-2)Gal(b1-3)[Fuc(a1-4)]GlcNAc
Procedure, shortened: as §1

[4] = target: Fuc(a1-2)Gal(b1-4)Fuc(a1-3)]GlcNAc(b1-2)Man(a1-3)[Fuc(a1-2)Gal(b1-4)[Fuc(a1-3)]GlcNAc(b1-2)Man(a1-6)]Man(b1-4)GlcNAc(b1-4)GlcNAc
Procedure, shortened: as §1

[5] = target: Fuc(a1-2)Gal(b1-4)GlcNAc(b1-3)[Fuc(a1-2)Gal(b1-4)GlcNAc(b1-6)]GalNAc
Procedure, shortened: as §1

[6] = target: Fuc(a1-2)Gal(b1-4)[Fuc(a1-3)]GlcNAc(b1-3)Gal(b1-4)[Fuc(a1-3)]GlcNAc
Procedure, shortened: as §1

[7] = target: Fuc(a1-2)[Gal(a1-3)]Gal(b1-4)GlcNAc(b1-2)Man(a1-3)[Fuc(a1-2)[Gal(a1-3)]Gal(b1-4)GlcNAc(b1-2)Man(a1-6)]Man(b1-4)GlcNAc(b1-4)[Fuc(a1-6)]GlcNAc
Procedure, shortened: as §1

[8] = target: Fuc(a1-3)[Gal(b1-4)]GlcNAc(b1-3)Gal(b1-4)[Fuc(a1-3)]GlcNAc(b1-3)Gal(b1-4)[Fuc(a1-3)]GlcNAc
Procedure, shortened: as §1

[9] = target: Fuc(a1-3)[Gal(b1-4)]GlcNAc(b1-3)GalNAc
Procedure, shortened: as §1

[10] = target: Gal(a1-3)Gal(b1-3)GlcNAc(b1-2)Man(a1-3)[Gal(a1-3)Gal(b1-3)GlcNAc(b1-2)Man(a1-6)]Man(b1-4)GlcNAc(b1-4)GlcNAc
Procedure, shortened: as §1

[11] = target: Gal(a1-3)Gal(b1-3)GlcNAc(b1-3)GalNAc
Procedure, shortened: as §1

[12] = target: Gal(a1-3)Gal(b1-4)GlcNAc(b1-3)GalNAc
Procedure, shortened: as §1

[13] = target: Gal(a1-3)Gal(b1-4)[Fuc(a1-3)]GlcNAc(b1-2)Man(a1-3)[Gal(a1-3)Gal(b1-4)[Fuc(a1-3)]GlcNAc(b1-2)Man(a1-6)]Man(b1-4)GlcNAc(b1-4)GlcNAc
Procedure, shortened: as §1

[14] = target: Gal(a1-4)Gal(b1-4)GlcNAc(b1-3)Gal(b1-4)Glc
Procedure, shortened: as §1

[15] = target: Gal(a1-4)GlcNAc
Procedure, shortened: as §1

[16] = target: Gal(b1-2)Gal
Procedure, shortened: as §1

[17] = target: Gal(b1-3)GlcNAc(b1-2)Man(a1-3)[Gal(b1-3)GlcNAc(b1-2)Man(a1-6)]Man(b1-4)GlcNAc(b1-4)GlcNAc
Procedure, shortened: as §1

[18] = target: Gal(b1-3)GlcNAc(b1-3)Gal(b1-4)GlcNAc(b1-3)Gal(b1-4)GlcNAc(b1-2)[Gal(b1-3)GlcNAc(b1-3)Gal(b1-4)GlcNAc(b1-3)Gal(b1-4)GlcNAc(b1-6)]Man(a1-6)[Gal(b1-3)GlcNAc(b1-3)Gal(b1-4)GlcNAc(b1-3)Gal(b1-4)GlcNAc(b1-2)Man(a1-3)]Man(b1-4)GlcNAc(b1-4)[Fuc(a1-6)]GlcNAc
Procedure, shortened: as §1

[19] = target: Gal(b1-3)GlcNAc6S
Procedure, shortened: as §1

[20] = target: Gal(b1-3)[Fuc(a1-4)]GlcNAc(b1-6)GalNAc
Procedure, shortened: as §1

[21] = target: Gal(b1-4)GlcNAc(b1-2)Man(a1-3)[GlcNAc(b1-4)][Gal(b1-4)GlcNAc(b1-2)Man(a1-6)]Man(b1-4)GlcNAc(b1-4)GlcNAc
Procedure, shortened: as §1

[22] = target: Gal(b1-4)GlcNAc(b1-2)[Gal(b1-4)GlcNAc(b1-4)]Man(a1-3)[GlcNAc(b1-4)][Gal(b1-4)GlcNAc(b1-2)Man(a1-6)]Man(b1-4)GlcNAc(b1-4)GlcNAc
Procedure, shortened: as §1

[23] = target: Gal(b1-4)GlcNAc(b1-2)[Gal(b1-4)GlcNAc(b1-6)]Man(a1-6)[GlcNAc(b1-4)][Gal(b1-4)GlcNAc(b1-2)Man(a1-3)]Man(b1-4)GlcNAc(b1-4)GlcNAc
Procedure, shortened: as §1

[24] = target: Gal(b1-4)GlcNAc(b1-3)Gal(b1-4)GlcNAc
Procedure, shortened: as §1

[25] = target: Gal(b1-4)GlcNAc(b1-3)Gal(b1-4)GlcNAc(b1-3)Gal(b1-4)GlcNAc(b1-3)Gal(b1-4)GlcNAc(b1-2)Man(a1-3)[Gal(b1-4)GlcNAc(b1-3)Gal(b1-4)GlcNAc(b1-3)Gal(b1-4)GlcNAc(b1-3)Gal(b1-4)GlcNAc(b1-2)Man(a1-6)]Man(b1-4)GlcNAc(b1-4)[Fuc(a1-6)]GlcNAc
Procedure, shortened: as §1

[26] = target: Gal(b1-4)GlcNAc(b1-3)Gal(b1-4)GlcNAc(b1-3)Gal(b1-4)GlcNAc(b1-3)Gal(b1-4)GlcNAc(b1-3)Gal(b1-4)GlcNAc(b1-3)Gal(b1-4)GlcNAc(b1-2)Man(a1-3)[Gal(b1-4)GlcNAc(b1-3)Gal(b1-4)GlcNAc(b1-3)Gal(b1-4)GlcNAc(b1-3)Gal(b1-4)GlcNAc(b1-3)Gal(b1-4)GlcNAc(b1-3)Gal(b1-4)GlcNAc(b1-2)Man(a1-6)]Man(b1-4)GlcNAc(b1-4)GlcNAc
Procedure, shortened: as §1

[27] = target: Gal(b1-4)GlcNAc(b1-3)Gal(b1-4)GlcNAc(b1-6)[Gal(b1-3)]GalNAc
Procedure, shortened: as §1

[28] = target: Gal3S(b1-4)[Fuc(a1-3)]Glc6S
Procedure, shortened: as §1

[29] = target: Gal6P(b1-4)GlcNAc
Procedure, shortened: as §1

[30] = target: GalNAc(a1-3)GalNAc
Procedure, shortened: as §1

B1: AntigenI/IIA3VP1 (Streptococcus mutans), C9E3B4 (protein)
chain: AANEADYQAKLTAYQTELARVQKANADAKAAYEAAVAANNAANAALTAENTAIKKRNADAKADYEAKLAKYQADLAKYQKDLADYPVKLKAYEDEQASIKAALAELEKHKNEDGNLTEPSAQNLVYDLEPNANLSLTTDGKFLKASAVDDAFSKSTSKAKYDQKILQLDDLDITNLEQSNDVASSMELYGNFGDKAGWSTTVSNNSQVKWGSVLLERGQSATATYTNLQNSYYNGKKISKIVYKYTVDPKSKFQGQKVWLGIFTDPTLGVFASAYTGQVEKNTSIFIKNEFTFYDEDGKPINFDNALLSVASLNREHNSIEMAKDYSGKFVKISGSSIGEKNGMIYATDTLNFKQGEGGSRWTMYKNSQAGSGWDSSDAPNSWYGAGAIKMSGPNNYVTVGATSATNVMPVSDMPVVPGKDNTDGKKPNIWYSLNGKIRAVNVPKVTKEKPTPPVKPTAPTKPTYETEKPLKPAPVAPNYEKEPTPPTRLEHHHHHH
- glycan array binding signal (z-score) [1]: -1.26
- glycan array binding signal (z-score) [2]: 0.457
- glycan array binding signal (z-score) [3]: 0.481
- glycan array binding signal (z-score) [4]: 4.68
- glycan array binding signal (z-score) [5]: 0.339
- glycan array binding signal (z-score) [6]: 0.17
- glycan array binding signal (z-score) [7]: 3.1
- glycan array binding signal (z-score) [8]: -0.372
- glycan array binding signal (z-score) [9]: 2.64
- glycan array binding signal (z-score) [10]: 3.47
- glycan array binding signal (z-score) [11]: 2.79
- glycan array binding signal (z-score) [12]: -1.15
- glycan array binding signal (z-score) [13]: 0.993
- glycan array binding signal (z-score) [14]: -0.067
- glycan array binding signal (z-score) [15]: -0.879
- glycan array binding signal (z-score) [16]: -0.551
- glycan array binding signal (z-score) [17]: 0.099
- glycan array binding signal (z-score) [18]: 5.61
- glycan array binding signal (z-score) [19]: 0.094
- glycan array binding signal (z-score) [20]: 3.1
- glycan array binding signal (z-score) [21]: -0.555
- glycan array binding signal (z-score) [22]: -0.31
- glycan array binding signal (z-score) [23]: -0.581
- glycan array binding signal (z-score) [24]: -0.087
- glycan array binding signal (z-score) [25]: 3.27
- glycan array binding signal (z-score) [26]: 3.91
- glycan array binding signal (z-score) [27]: -0.398
- glycan array binding signal (z-score) [28]: 3.68
- glycan array binding signal (z-score) [29]: -1.28
- glycan array binding signal (z-score) [30]: 0.327
